Results on 94 molecules are retold here after PubChem BioAssay AID2315 (National Center for Advancing Translational Sciences (NCATS), 2010).

Several values for one entry are separate records, joined by “and”; a condition that tells them apart may be missing. Identical values can stand only once. Among all 290,000 compounds or so, about 27,000 (9.3%) were called active. The entries come from a sample that favours actives as a whole. A number with no mark means an inactive call. Cut-off read from the data, not from the text of the source: active = inhibition mostly above about 28% (no sharp cut-off); inactive = mostly below about 43%.

The experiment in a line: A qHTS for Small Molecule Inhibitors of Shiga Toxin. Note: 0% is about no effect. The settings on record: Vero cells, Shiga toxin protein synthesis inhibition reporter; at 38.7 µM, hits give high values.
In the case of `CS(=O)(=O)N1CCN(CC(=O)NC2CCCC2)CC1`, the inhibition was -2.76%.

Take `COC(=O)c1ccc(C2C3=C(Nc4nnnn42)c2ccccc2OC3)cc1` (centres undefined): the inhibition is -11.2%. With `COCC1CCCN(Cc2nc(-c3ccc4c(c3)OCO4)no2)C1` (centres undefined), the inhibition was 53.7% (active). Consider `CCN(CC)Cc1cc(C(C)=O)ccc1O`, for which the inhibition is -16.1%. As for `CCN1C(=NCc2ccc(OC)cc2)N[C@@H](CCc2ccccc2)[C@H](C(=O)NCc2ccc(OC)cc2)[C@H]1C`, the inhibition was 2.67% and -2.62%.

As for `O=C(NCc1ccco1)c1sc2cccc(F)c2c1Cl`, the inhibition was 80.8% (active).

Consider `N#C/C(=C/c1ccc(Cl)cc1)NC(=O)c1ccccc1`, for which the inhibition was 69.2% (active).

For the molecule `CC(C)Cc1nnc(NC(=O)CN2C(=O)NC3(CCCCC3)C2=O)s1`, the inhibition was -8.2%.

Turning to `CCCCn1c(N)c(N(CC)C(=O)c2ccccc2C(F)(F)F)c(=O)[nH]c1=O`, the inhibition is 3.43%. Take `COc1ccc(NC(C(=O)Nc2cccc(C(C)=O)c2)c2ccccc2)cc1` (centres undefined): the inhibition was 27.6% (active). Regarding `CC(=O)c1cc(C#N)c(N2CCCCC2)nc1C`, the inhibition is 1.31%.

With `CC1CCN(CC(=O)c2c[nH]c3ccccc23)CC1`, the inhibition is 15.1%. Take `CCCNC(=O)c1ccc(Cl)c(Cl)c1`: the inhibition is -6.36%. Take `COc1ccc(S(=O)(=O)NCCCCOc2ccc(Cl)cc2)cc1`: the inhibition is -5.02%. Then `Cc1cccc(NC(=O)C2CCCN(C(=O)NCc3ccccc3)C2)c1C` (centres undefined), with 14.7%; and `COc1ccc2c(C)c(CCC(=O)NC3CC3)c(=O)oc2c1C`, with 12.7%.

For the molecule `O=C(COc1ccc(-n2cnnn2)cc1)Nc1ccccc1Cl`, the inhibition is -8.42%. As to `O=C(OCc1ccc(-c2ccccc2)cc1)c1cccc(O)c1`, the inhibition was 80.8% (active). Turning to `COc1ccc(C(=O)NC(=S)N2CCNC(=O)C2CC(=O)OC(C)C)cc1` (centres undefined), the inhibition is -13.5%. For `O=C(O)c1ccccc1CSc1nc2ccccc2s1`, the inhibition was 70.7% (active). In the case of `COc1cc(C(=O)NN(CCC#N)C2=NS(=O)(=O)c3ccccc32)cc(OC)c1OC`, the inhibition is -7%. Turning to `O=C(O)c1ccc(S(=O)(=O)N2CCC(Cc3ccccc3)CC2)cc1`, the inhibition is -10.1%. As for `CCn1c(SCc2ccccc2)nc2cc(OC)c(OC)cc2c1=O`, the inhibition is -6.05%. For `COc1cccc(NC(=O)N2CCCC2C(=O)NC2CCCCC2)c1` (centres undefined), the inhibition is -3.54%. In the case of `CN(Cc1ccccc1)S(=O)(=O)c1nnc(NC(=O)c2ccccc2F)s1`, the inhibition is -6.12%.

Take `CN1C2CCC1CC(NC(=O)c1ccc([N+](=O)[O-])cc1)C2` (centres undefined): the inhibition is -5.48%.

`Cc1ccccc1Nc1c(-c2ccccc2)nc2ncccn12`: the inhibition was 19.2%. For `COc1ccc(NC(=O)CNC(=O)Cc2ccccc2)cc1OC`, the inhibition was 3.87%. For the molecule `Cc1c(NC(=S)NCc2ccc(F)cc2)cccc1[N+](=O)[O-]`, the inhibition is -13.6%. Take `NS(=O)(=O)c1ccc2nc(NC(=O)C3=COCCO3)sc2c1`: the inhibition was 31.7% (active).

As to `O=C(CCOc1ccccc1)NCc1ccccc1`, the inhibition is -3.66%.

On to `O=C(Nc1ccc(Cl)cc1)c1ccsn1`, for which the inhibition is 71.9% (active). For the molecule `Cc1ccc(NC(=O)CSc2cccc3cccnc23)c(C)c1`, the inhibition was 21.1%.

`CCN1C(=NCC(C)C)N[C@@H](CCc2ccccc2)[C@H](C(=O)NCC(C)C)[C@H]1C`: the inhibition was -2.89% and 9.38%. Regarding `Cc1ccnc(N2C(=O)c3ccc([N+](=O)[O-])cc3C2=O)c1`, the inhibition is 2.61%. For `CCOc1cc(CN2CCN(C(=O)CC(C)C)CC2)ccc1OC` the value was 21.9%; for `CN(C(=O)CCn1c(=S)oc2ccccc21)C1CCCCC1`, -6.3%; for `COc1ccc(OC)c(-c2csc(NC(=O)C3=NNC(=O)CC3)n2)c1`, -5.75%. `Cc1cccc(NC(=O)c2ccc(COc3ccccc3[N+](=O)[O-])o2)n1`: the inhibition is 32.9%.

For `COc1ccc(S(=O)(=O)N(CC(=O)N/N=C/c2ccc(C(=O)O)cc2)Cc2ccccc2)cc1OC`, the inhibition was 1.95%. In the case of `C/C(=C/c1ccccc1)C(=O)N1CCN(c2ccccc2)CC1`, the inhibition is 18.9%.

For the molecule `COC(=O)c1ccc(/C=N\n2c(C)nnc2C)cc1`, the inhibition is 8.68%. As to `O=C(Nc1nc2cc3c(cc2s1)OCCO3)c1cccc(S(=O)(=O)N2CCOCC2)c1`, the inhibition is 53.6%. `CCOc1ccc(N2C(=O)CC(N(O)c3ccccc3)C2=O)cc1` (centres undefined): the inhibition was 100% (active). `COc1ccccc1NC(=O)N1CCCC1C(=O)NCc1cccs1` (centres undefined): the inhibition was -1.36%. For `COc1ccc(OC)c(NC(=S)N2CCc3ccccc3C2)c1`, the inhibition was 46.8% (active). For the molecule `O=C(NCCc1ccc(Cl)cc1)c1cccc(N2CCCC2=O)c1`, the inhibition is 73.4% (active).

Regarding `Fc1ccc2nc(Nc3nc4c(s3)CCCC4)sc2c1`, the inhibition is 72.1% (active). Regarding `O=C(CSc1ccc(-c2ccccn2)nn1)Nc1ccccc1`, the inhibition was 47% (active). On to `COCCCNC(=O)Cc1ccc(-n2c(C)nc3cccnc32)cc1`, for which the inhibition is 1.73%. In the case of `O=C(CSc1nc(C2CC2)nc2ccccc12)Nc1cccc(O)c1`, the inhibition is -5.2%. As to `Cc1ccc(NC(=O)CNCc2ccccn2)cc1S(=O)(=O)N(C)C`, the inhibition is 40.8%. Take `COc1ccc(C(CNCC(=O)Nc2ccccc2F)N(C)C)cc1` (centres undefined): the inhibition was 7.34%.

As for `COc1cc(/C=N/NC(=O)c2cccnc2)ccc1OC(=O)c1cccc(Br)c1`, the inhibition is -22.1%. With `Cc1ccc(C)c(NS(=O)(=O)c2c(C)[nH]c(C)c2C(=O)N2CCCCC2)c1`, the inhibition is 2.83%. With `O=C(NCc1cc(F)cc(C(F)(F)F)c1)C1CCC(=O)N(C2CCCC2)C1` (centres undefined), the inhibition was 40.9%.

Turning to `CC(C)C[C@@H](CO)N1CCN(Cc2ccc(O)cc2)CCC1=O`, the inhibition is 7.05%. In the case of `Cc1cc(NC(=O)CCC(=O)N(CC(=O)NC2CCCC2)c2ccc(F)cc2)no1`, the inhibition is 29.9%. Then `OCc1ccc(OCCCOc2cccc3cccnc23)cc1`, with 31.7%. For `CCCc1cc(=O)[nH]c(SCC(=O)c2cc(C)n(CCC)c2C)n1`, the inhibition is -17.8%. For `O=C(Nc1ccc(S(=O)(=O)N2CCCCC2)cc1)C1CC(=O)N(c2ccc(F)cc2)C1` (centres undefined) the value was 29.9%.

For the molecule `COc1ccccc1NC(=O)CSc1nnc(CNC(=O)c2ccccc2F)o1`, the inhibition was 15.5%. In the case of `O=C(c1cc(-c2ccc(O)cc2)on1)N1CCOCC1`, the inhibition was 62% (active). As for `Cc1ccc(NC(=O)c2sc3nc(N)c(C#N)cc3c2N)cc1`, the inhibition is 63.4% (active).

For the molecule `COc1ccccc1-c1noc(CSc2nc(C)cc(=O)[nH]2)n1`, the inhibition was -3.44%.

For `CCOC(=O)CSc1nnc(-c2ccco2)n1C`, the inhibition is -1.54%.

For `Cc1ccccc1CC1(CO)CCCN(C(=O)c2cc(-c3ccccc3)no2)C1` (centres undefined), the inhibition is 51%. Then `CCCCCC(O)(CCN1CCCCC1)c1ccccc1` (centres undefined), with -8.74%; and `CCc1ccc2nc(N(CCCN(C)C)C(=O)c3ccc4c(c3)OCCO4)sc2c1`, with -6.1%; and `CCC(C)NC(=O)c1c(N)n(/N=C/c2cccs2)c2nc3ccccc3nc12` (centres undefined), with 107% (active).

Take `COc1ccc(-c2noc(CSc3ccc(C)cc3)n2)cc1`: the inhibition is 14.3%. For `CSc1ccc(C#N)cc1NC(=O)c1cccc(Cl)c1`, the inhibition was -14.6%. As to `COc1ccc(S(=O)(=O)N2CCCC(C(=O)NCCCn3ccnc3)C2)cc1OC` (centres undefined), the inhibition was -5.4%.

With `O=C(NCCCN1CCCCC1)C1CC(=O)N(CCc2ccccc2)C1` (centres undefined), the inhibition was -8.56%. Then `O=C(N/N=C/c1ccccc1O)C1CCCC1`, with 21.6%. `Cc1cccc(-c2nc(CS(=O)CC(=O)NC(C)CCc3ccccc3)c(C)o2)c1` (centres undefined): the inhibition is -4.68%. Regarding `Cc1ccc(-c2ccc(/C=C(\C#N)C(N)=S)o2)c([N+](=O)[O-])c1`, the inhibition is 19.2% (active). Regarding `COc1ccc(C(=O)Nc2ccccc2C(=O)N2CCN(c3ccccc3)CC2)cc1`, the inhibition is -6.97%.

Take `O=C(c1cnn2ccccc12)N1CCc2ccccc21`: the inhibition is 97.7% (active). For `C/C(=N\NC(=O)COc1c(C)cccc1C)c1cccs1` the value was 23.6%; for `COc1ccccc1NC(=O)Nc1nnc(Cc2ccc(F)cc2)s1`, 22.5%; for `CCOc1ccc(NC(=O)N(CC(C)C)CC(C)C)cc1`, 26.1%. For `C/C(=N/NC(=O)c1cc(Cl)ccc1O)C12CC3CC(CC(C3)C1)C2` the value was 25.6%; for `COc1cc(C(=O)NCc2nnc(SCC(=O)c3ccc(Cl)cc3)o2)cc(OC)c1OC`, -10.7%. Then `Cc1ccc(C(=O)c2ccc(N3CCN(C)CC3)c([N+](=O)[O-])c2)cc1`, with 76.3% (active); and `Cc1ccc(C)c(S(=O)(=O)Nc2cccc(-n3cnnn3)c2)c1`, with 23.9%. Turning to `COc1cc(OC)c(S(=O)(=O)Nc2ccccc2C(=O)O)cc1S(=O)(=O)Nc1ccccc1C(=O)O`, the inhibition was 7.19%. For `COc1cc(OC)c(OC)cc1CN1CCN(C(=O)c2cccc3ccccc23)CC1`, the inhibition was -8.18%.

Regarding `CCn1cc(CN2CCC(C(=O)Nc3cccc(-c4cccc(Cl)c4)c3)CC2)cn1`, the inhibition was -25.7%.

In the case of `O=C(O)C1CCN(C(=O)OCc2ccccc2)CC1`, the inhibition was 80.9% (active). Take `c1ccc(-c2cnc(CN3CCN(c4ccccc4)CC3)o2)cc1`: the inhibition is -3.91%. As to `NS(=O)(=O)c1ccc(NC(=S)N2CCCC2)cc1`, the inhibition was -27.4%. As for `Cn1cc(CNC(=O)c2ccc(OC3CCN(Cc4ccccn4)CC3)cc2)cn1`, the inhibition was 4.02%. As for `COc1ccc(C(=O)Nc2nc(-c3ccc(S(=O)(=O)N4CCOCC4)cc3)cs2)cc1`, the inhibition is -8.19%.
